For 62 compounds, activity change results are on record in PubChem BioAssay AID1347041 (National Center for Advancing Translational Sciences (NCATS), 2019).

About 740 (0.15%) of roughly 480,000 compounds were called active. This excerpt belongs to a sample that is enriched for actives. Unmarked numbers belong to inactive results. Rule as the data show it: active = activity change below about -30%; inconclusive = mostly about -25% to -30%; inactive = weaker than that.

The target in this experiment is L-lactate dehydrogenase A chain (Homo sapiens) (UniProt P00338). Description: qHTS assay for inhibitors of human lactate dehydrogenase.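 Also: values are at about 110 or 230 µM; plate controls were DMSO wells for no effect and wells without enzyme for full effect.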 The note with it: purified LDHA, NADH/diaphorase-resazurin fluorescence; active compounds read low. The source says:
LDH is a key glycolytic enzyme that catalyzes the final step in the glycolytic pathway, reducing pyruvate to lactate and regenerating NAD+ equivalents necessary for continued glycolysis. LDHA has been linked to the carcinogenesis and malignancy in numerous forms of cancers and many other diseases. Consequently, both pharma and academia have invested in significant research efforts to identify small molecule therapeutics. Such attempts have been stalled or abandoned due to limited success in discovering potent and drug-like inhibitors that can be utilized to validate LDHA in vivo as a drug target, a necessary step toward advancing such a molecule towards the clinic Towards this goal we designed and performed a quantitative high-throughput screening (qHTS) campaign to discover novel compounds that are potent inhibitors of LDHA enzyme activity and cancer cell line growth.
The assay was optimized to 1536-well plates. Briefly, 3 µL of human lactate dehydrogenase 5 (#A38558H, Meridian Life Science, Inc., Memphis, TN) in LDH assay buffer (200 mM Tris HCl pH 7.4, 100 microM EDTA and 0.01% Tween-20) was added to a black solid bottom 1536-well assay plate (Greiner Bio-One) using a BioRAPTR FRD dispenser (Beckman Coulter, Brea, CA). A 1536-well pintool dispenser outfitted with 20 nL pins (Wako Automation, San Diego, CA) was used to transfer 23 nL of DMSO-solubilized compound (both library and vehicle controls) to each 1536-well assay plate. Following compound transfer, 1 µL of substrate solution containing NADH and sodium pyruvate (Sigma-Aldrich, St. Louis, MO) in LDH assay buffer was dispensed via BioRAPTR FRD to initiate the reaction. Final concentrations in the 4 microL reaction volume were 2 nM LDHA enzyme, 0.06 mM NADH and 0.2 mM sodium pyruvate. Following a 5 minute incubation period at room temperature, 1 µL of detection reagent (C. kluyveri diaphorase (Sigma-Aldrich) and resazurin sodium salt (Sigma-Aldrich) in LDH assay buffer) was added to a total volume of 5 µL. Final concentrations of detection reagents were 0.133 mg/mL diaphorase and 37 µM resazurin. Plates were immediately transferred to a ViewLux microplate imager (PerkinElmer, Waltham, MA), and any resulting resorufin fluorescence was measured (ex540, em590 nm) at 0 and 20 minutes. Fluorescence was normalized using enzyme-free and DMSO-treated control wells on each plate.
Consider `Cc1ccc(NC(=O)C(Sc2nnnn2C2CCCC2)c2ccccc2)cc1` (configuration not stated), for which the activity change is 11.6%.
As for `CC(C)(C)n1nc(N)c2cc([N+](=O)[O-])ccc21`, the activity change was -0.323%.
For `Cc1cc2oc(=O)cc(CN3CCCCCCC3)c2cc1C`, the activity change was 3.97%.
In the case of `O=C(NCc1nc(-c2ccc(Cl)cc2)no1)c1cc2ccccc2o1`, the activity change was 0.842%.
Take `CC(=O)c1ccc(S(=O)(=O)NCc2nnnn2-c2ccccc2)cc1`: the activity change was -5.01%.
Turning to `CCCCCn1c(SCc2ccc(C)cc2)nc2c1c(=O)[nH]c(=O)n2C`, the activity change is -21.4%.
For the compound `CCCNC(=O)C(C)NC(=O)COc1ccccc1NC(C)=O` (configuration not stated), the activity change is -1.76%.
With `COc1cc(CN2C(=O)C(=O)c3cccc(C)c32)ccc1OCCC(C)C`, the activity change was 5.04%.
Next, `CCOC(=O)C1=C(CN2CCN(C(=O)OC(C)(C)C)CC2)NC(=O)NC1c1ccccc1OCC` (configuration not stated): -21.6%.
In the case of `CCc1n[nH]c(=S)n1/N=C/c1c[nH]c2ccc(Br)cc12`, the activity change is -11%.
Next, `CCn1c(SCC(=O)NCC(F)(F)F)nnc1-c1ccncc1`: -0.908%; `Cc1c(C(N)=O)[n+](=O)c2ccccc2n1[O-]`: -7.73%; `COc1ccc(-c2nn3c(-c4ccc(OC)cc4)nnc3c3ccccc23)cc1`: -7.99%.
For the compound `CCc1nc(C#N)c(NCC(c2cccs2)N2CCOCC2)o1` (configuration not stated), the activity change was 4.58%.
Next, `N=C(N)CCl`: 0.754%; `CCN(CC)CCNC(=O)c1ccc2nc(C)c(C)nc2c1`: 1.31%; `c1ccc(Oc2ncnc3scc(-c4ccc(-c5ccccc5)cc4)c23)cc1`: 2.38%.
`O=S(=O)(c1ccc2c(c1)OCCO2)c1nc(-c2cccc(Cl)c2)oc1N1CCOCC1`: the activity change is -9.35%.
Take `Cc1cc(/C=C(/C#N)c2nc3ccccc3n2C)cc(C)c1O`: the activity change was -32.2% (active).
Then `Cc1ccc(OCC(=O)OCc2cc(=O)n3nc(C4CC4)sc3n2)cc1`, with -4.61%; and `Cn1c(/C(C#N)=C2/CCCCCN2)nc2ccccc21`, with 1.28%; and `COCCN1C(=O)C(=O)/C(=C(/O)c2ccc3c(c2)OCCO3)C1c1cccc(O)c1` (configuration not stated), with 9.53%.
Consider `Cn1c(=O)c2c(ncn2CC(=O)Nc2cccc(F)c2)n(C)c1=O`, for which the activity change is 0.764%.
As for `CC1CCCN(CCOCCOc2ccccc2-c2ccccc2)C1` (configuration not stated), the activity change is -8.67%.
Next, `CCCNc1c(NS(=O)(=O)c2ccc(F)c(F)c2)c(=O)oc2ccccc12`: 0.151%; `CC(C)CC(NC(=O)C(c1ccccc1)c1ccccc1)c1ccccc1` (configuration not stated): -5.71%; `Cc1cccc(/C=C/C(=O)c2cccs2)c1`: 7.28%.
In the case of `O=C(N/N=C/c1ccccc1Cl)c1ccc(Cl)s1`, the activity change is 5.95%.
With `CCCn1nc(C(=O)N(C)Cc2ccc(OCC)cc2)c2ccccc2c1=O`, the activity change was -4.2%.
Turning to `O=C(Cc1ccsc1)NCCc1ccccc1`, the activity change was -0.295%.
`COc1ccccc1CCNC(=O)CSc1ccc(-c2ccccn2)nn1`: the activity change is 8.88%.
Take `CC(=O)[C@@H]1SC(N)=C(C#N)[C@H]1c1cccs1`: the activity change is 12.5%.
In the case of `Cc1ccc(-c2nc(CS(=O)CC(=O)Nc3ccc(C)c(C)c3)cs2)cc1` (configuration not stated), the activity change was 0.528%.
Regarding `N#C/C(=C/c1ccccc1)c1ccc(C(F)(F)F)cn1`, the activity change was -3.61%.
For the compound `NC(=O)c1ccc(NC(=O)CCc2ncc(-c3c(F)cccc3F)o2)cc1`, the activity change was -1.68%.
Next, `O=C(NC1(C(F)(F)F)C(=O)Nc2c1c(=O)[nH]c(=O)n2Cc1ccco1)c1ccco1` (configuration not stated): -33.9% (active); `O=C(/C=C/c1cccc(Br)c1)c1ccc(O)c(CCCl)c1`: 0.183%.
Next, `CCCCn1c(=O)[nH]c(=O)c2c1nc(COC(=O)C1(C#N)CCCC1)n2C`: -5.02%; `O=C(O)C(Sc1nc(-c2ccccc2)cc(C(F)(F)F)n1)c1ccccc1` (configuration not stated): 13.5%; `CC1CCC(C(C)C)C(NC(=O)c2ccccc2)C1` (configuration not stated): 0.148%.
Then `Cn1c(=O)n(C)c2cc(SCc3ccco3)c(NC(=O)c3ccc(C(C)(C)C)cc3)cc21`, with -5.57%; and `O=C(NN=Cc1ccccc1O)NN=Cc1ccccc1O`, with -72% (active); and `CCc1nc2nc(C)cc(Nc3ccc(F)c(Cl)c3)n2n1`, with -6.31%.
As to `O=C1CCCC2=C1C(c1ccc(C(=O)O)cc1)c1c([nH]n(-c3ccccc3)c1=O)N2` (configuration not stated), the activity change is 14.2%.
Then `Cc1[nH]c2ccccc2c1C(=O)C(C)Sc1ccc2c(c1)OCCCO2` (configuration not stated), with 7.43%; and `O=C(COc1c(I)cc(Cl)c2cccnc12)N1CCCC1`, with -11.3%.
Then `Cc1cccc(N2CCN(Cc3ncc(-c4ccc(Cl)cc4)o3)CC2)c1`, with 6.83%.
Next, `O=C(C(c1ccccc1)N1CCN(S(=O)(=O)c2cccs2)CC1)N1CCCCC1` (configuration not stated): 1.33%; `O=C(c1n[nH]c(=O)c2ccccc12)N1CCN(S(=O)(=O)c2ccccc2F)CC1`: 12.5%; `Cc1cc(-c2nc3ncccc3o2)ccc1NC(=O)CC12CC3CC(CC(C3)C1)C2`: -0.587%.
As to `O=C(CSc1ccccc1F)c1ccc2c(c1)-c1ccccc1C2`, the activity change was 10.6%.
On to `CC(C)(C)c1ccc(/C=N/NC(=O)c2ccccc2)cc1`, for which the activity change was 12.2%.
Next, `CCCOc1ccc(N2C(=O)CC(N(CCc3ccc(S(N)(=O)=O)cc3)C(C)=O)C2=O)cc1` (configuration not stated): -18%.
On to `Cc1oc(-c2ccccc2)nc1CC(=O)N(C)CC(=O)Nc1cccc2ccccc12`, for which the activity change is -30.2% (active).
In the case of `CCN(CC(=O)NCc1cccs1)C(=O)c1cccc(S(=O)(=O)N(C)c2ccc(C)cc2)c1`, the activity change is 2.57%.
Next, `O=C(O)C(Br)Cc1ccc(Cl)cc1Cl` (configuration not stated): 27.6%.
Then `Cc1cc(CNC(=O)NCc2coc(-c3cccs3)n2)ccc1F`, with -5.62%; and `Clc1cc(Cl)c(N/N=C/c2ccc(Br)cc2)c(Cl)c1`, with 1.46%; and `c1coc(CNc2ccc3c(c2)ncn3C2CCCCC2)c1`, with 13.3%.
Next, `C/C(=N\NC(=O)c1ccc(C(C)(C)C)cc1)C(C)C`: 11.2%; `CCOC(=O)/C=C/c1cc(C(=O)OCC)c(/C=C/C(=O)OCC)cc1C(=O)OCC`: -12.2%.
As to `COc1ccccc1OCCCCCCN1CCN(C)CC1`, the activity change was -2.1%.
